Compounds with a hit are over-represented: about 3.9% of the library has one in this group of screens.
GALK inh: galactokinase (human) inhibition. Purified GALK, Kinase-Glo residual ATP luminescence. hit rate 0.007% among 270,000. Potency, µM (top dose mostly 57.5 µM), without a hit: top-dose activity change, negative = inhibition, most hits filed as inhibitors; also: potency is read from the fitted curve at half-maximal effect; % is scaled to controls: 0 for no effect and ±100 for the full control effect
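Compounds were pin-transferred into ATP buffer (35 uM final), then GALK plus galactose (5 nM, 100 uM final) was added. After 1 h at room temperature, Kinase-Glo Plus was added and luminescence read after 10 min.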
D1 potentiator: enhances dopamine response at the human D1 receptor | P21728 | HEK293 TREx D1 cells, calcium flux, dopamine EC20 potentiation | potentiation, % at 10 µM | hit rate 0.036% among 360,000 | AID 504651; in the data active = potentiation above about 30%; also: 0% is about no effect
D1 ag: activates the human D1 dopamine receptor. P21728. hit rate 1% among 360,000. activation, % at 2 µM. HEK293 T-REx D1 cells, calcium flux, agonist mode; in the data active = activation above about 30%; also: 0% is about no effect
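Agonism was scored from calcium flux recorded over 180 s (1 read/s) after pintool compound addition, following a 10-cycle baseline. Cells were inducible force-coupled HEK293 TREx D1, plated overnight at 30 C and loaded with no-wash calcium dye.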
Eya2 phos inh: blocks the phosphatase activity of human Eya2; O00167; recombinant Eya2, OMFP fluorescence dephosphorylation (OMFP is methylfluorescein phosphate); Potency, µM (top dose mostly 76.9 µM), for inactives: top-dose activity, negative = inhibition, usual class: inhibitors; hit rate 0.006% among 330,000; AID 488837; also: potency is read from the fitted curve at half-maximal effect; % is scaled to controls: 0 for no effect and ±100 for the full control effect
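Eya2 (0.2 uM) preincubated 10 min at ambient with compound, then OMFP substrate added at 50 uM; 10 min reaction in 50 mM HEPES pH 7.5, 50 mM NaCl, 5 uM MgCl2, 0.05% BSA, 1 mM DTT. Fluorescence read at Ex 485/Em 525 nm.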
D1 antagonist: antagonists of human D1 dopamine receptor | P21728 | HEK293 TREx D1 cells, calcium flux, dopamine EC80; stronger effect = lower value | activity change, negative = inhibition, % at 10 µM | hit rate 3.2% among 360,000 | AID 504652; in the data active = activity change below about -30%; also: % is scaled to controls: 0 for no effect and ±100 for the full control effect
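HEK293 T-REx cells expressing inducible, force-coupled D1 receptor; no-wash Ca dye, 30–90 min RT. Cmpd → 180 s read at 1 Hz → EC80 DA → 180 s read.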
USP2a block: blocks human ubiquitin-specific protease USP2a | O75604 | AID 463254 | USP2 core, Ub-CHOP2 coupled fluorogenic reporter, 485/531 | hit rate 0.01% among 330,000 | Potency, µM (highest dose often 38.3 µM), for the others: top-dose activity change, negative = inhibition, usual class: inhibitors;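 also: potency is read from the fitted curve at half-maximal effect; plate controls were DMSO wells for no effect and full inhibition by NEM control for full effect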
Target sequence (O75604 whole entry, looked up): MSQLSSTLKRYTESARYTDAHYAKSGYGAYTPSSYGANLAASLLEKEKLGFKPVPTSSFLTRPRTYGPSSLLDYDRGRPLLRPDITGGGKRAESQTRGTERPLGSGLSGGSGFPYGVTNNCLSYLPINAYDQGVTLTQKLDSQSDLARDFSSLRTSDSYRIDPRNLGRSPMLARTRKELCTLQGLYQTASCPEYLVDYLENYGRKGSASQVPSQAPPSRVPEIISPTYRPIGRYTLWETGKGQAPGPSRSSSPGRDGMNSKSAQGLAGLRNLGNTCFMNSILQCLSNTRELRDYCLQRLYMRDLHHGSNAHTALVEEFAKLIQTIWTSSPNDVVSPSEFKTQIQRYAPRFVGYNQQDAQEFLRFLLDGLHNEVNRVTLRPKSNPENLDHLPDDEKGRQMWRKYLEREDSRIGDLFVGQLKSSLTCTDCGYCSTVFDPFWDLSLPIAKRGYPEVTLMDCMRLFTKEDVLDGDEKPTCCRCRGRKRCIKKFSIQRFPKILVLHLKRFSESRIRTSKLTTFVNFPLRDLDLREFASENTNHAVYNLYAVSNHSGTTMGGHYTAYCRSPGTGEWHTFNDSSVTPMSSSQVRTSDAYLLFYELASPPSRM
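Cell-free coupled assay: 10nM USP2 core preincubated 30min RT with compound in Tris-HCl pH 8.0/CaCl2/CHAPS buffer, then 25nM Ub-CHOP2 and 25nM reporter substrate; fluorescence (Ex 485/Em 531) read after 60min RT, normalized to NEM inhibition, concentration-response curves fitted.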
* marks the source's active call; other numbers are inactive results; ? = inconclusive; · = no result shown; ! = not confirmed by another sample. Unless noted, calls follow the shape of the dose curve; as a rule, active = well fitted inhibition curve with a large enough effect; inconclusive = small, poorly fitted or top-dose-only effect, or effect the other way; inactive = flat fitted curve, though single readings scatter.

SMILES | GALK inh | D1 potentiator | D1 ag | Eya2 phos inh | D1 antagonist | USP2a block
COc1cc(C(=O)NC(=S)NNC(=O)c2ccc3c(c2)OCO3)cc(OC)c1OC | · | 8 | 4 | 3% | -21 | 0%
CCn1cc(C(=O)NCCOC)c(=O)c2cc(S(=O)(=O)N3CCOCC3)ccc21 | · | -1 | 1 | · | 18 | ·
CCOC(=O)c1c(C)oc2nc(C)nc(NCc3ccccc3Cl)c12 | · | 0 | 1 | · | 1 | ·
Cc1ccc(CN(Cc2ccco2)C(=O)c2ccc(Cl)cc2)o1 | · | -2 | 0 | · | -2 | ·
COC(=O)c1cc2oc3ccccc3c2n1CC(=O)Nc1cc(OC)cc(OC)c1 | · | -3 | 4 | · | -2 | ·
CC(C)C(=O)Nc1nnc(SCC(=O)Nc2ccc3c(c2)OCO3)s1 | -4% | -6 | 12 | 0% | -41* | 2%
O=C(CSc1nnnn1-c1ccccc1)NC(=O)Cc1ccccc1 | · | 5 | 5 | 7% | 8 | 1%
CCc1ccc(CN(Cc2cn[nH]c2-c2ccc(OC)cc2)C(=O)Nc2ccc(C)c(F)c2)cc1 | · | -2 | 1 | · | 1 | ·
COC(=O)C(C)Oc1ccc(Cc2ncc(C(F)(F)F)cc2Cl)cc1 (configuration not stated) | -1% | -10 | 14 | -6% | -37* | 0%
COC(=O)c1ccc(Sc2ccccn2)c([N+](=O)[O-])c1 | · | -9 | 1 | 5% | -34* | 4%
CCC(C(=O)Nc1cc(OC)ccc1OC)n1nc(-c2ccccc2)c2c(c1=O)CCCC2 (configuration not stated) | · | 9 | 1 | · | 11 | ·
Cc1ccc(N=Nc2[nH]c3ccccc3c2O)cc1 | · | 2 | 52* | 2% | -5 | 4%
NC(=S)N=Nc1c(O)[nH]c2ccccc12 | · | 1 | 3 | -2% | -12 | 4%
CSc1ccccc1NC(=O)Nc1cccc(Cl)c1 | -3% | -21 | 16 | 6% | -40* | -2%
CC1(c2ccc(OC(F)F)cc2)NC(=O)N(CC(=O)Nc2ccc3c(c2)OCO3)C1=O (configuration not stated) | -3% | -9 | 66* | -9% | -60* | -1%
O=C(c1ccc([N+](=O)[O-])o1)N1CCN(c2nc3c(F)cc(F)cc3s2)CC1 | · | -7 | 3 | -4% | -31* | -3%
COC(=O)c1ccccc1NC(=O)Cn1nc(C(F)(F)F)c2c1CCCC2 | · | -1 | 26 | · | 9 | ·
Cc1cc(C)c(NC(=O)CCCOC(=O)C2=COCCO2)c(C)c1 | 5% | 1 | 2 | 28% | -13 | 7%
Cc1cc(OCC(=O)Nc2ccc(S(=O)(=O)N3CCN(C)CC3)cc2)ccc1Br | -3% | -1 | 33* | 0% | -72* | 3%
CCOC(=O)c1c(-c2ccccc2)oc2ccc(NS(=O)(=O)c3ccc(C)cc3C)cc12 | · | 1 | 6 | · | 9 | ·
COc1ccc(OCc2ccc(-c3nc(C#N)c(NCc4ccc(F)cc4)o3)o2)cc1 | · | 1 | 2 | · | 3 | ·
NC(=O)C1CCN(C(=O)c2ccc3c(c2)N(Cc2cccc(Cl)c2)C(=O)c2ccccc2S3(=O)=O)CC1 | · | -1 | 1 | · | 3 | ·
Cc1ccccc1CNC(=O)Cn1ccc2cc(S(=O)(=O)N3CCCCC3)ccc21 | · | 2 | 5 | · | -1 | ·
CC1CCN(C(=O)CSc2nc(-c3ccc(C(C)C)cc3)no2)CC1 | · | -1 | 17 | · | 2 | ·
CCN(CCNC(=O)C1CCN(Cc2nc(-c3ccc(Cl)cc3)oc2C)CC1)c1ccccc1 | -1% | -7 | 48* | -19% | -45* | -6%
SMILES | GALK inh | D1 potentiator | D1 ag | Eya2 phos inh | D1 antagonist | USP2a block
CCCc1cc(=O)[nH]c(SCc2nc(-c3ccc(OCC)cc3)no2)n1 | · | -3 | 0 | · | 5 | ·
Cc1ccn(-c2n[nH]c(C)c2[N+](=O)[O-])n1 | 0% | 20 | 8 | -2% | 4 | 4%
CCN(CC)CCCNC(=S)N1CCN(c2nc(-c3ccc(F)cc3)cs2)CC1 | -2% | -13 | 43* | -14% | -46* | 0%
Cc1ccc(Cn2ncc(Cl)c(Cl)c2=O)cc1 | 0% | -2 | 0 | -3% | -18 | -1%
C=CCn1c(-c2cccs2)nc2ccccc21 | 0% | -11 | 0 | 5% | -52* | 0%
Cc1ccccc1CNC(=O)Cn1ncn2nc(-c3cccs3)cc2c1=O | · | 0 | 7 | · | -36* | ·
Cc1ccccc1-c1nc(CN2CCC(C(=O)NCCC3=CCCCC3)CC2)c(C)o1 | 2% | -5 | 31* | -10% | -28 | 1%
O=C(OCn1ncc(Cl)c(Cl)c1=O)c1cccc(C(F)(F)F)c1 | -6% | -9 | 17 | -12% | -36* | -1%
Cc1ccc(Sc2ccc(N3CCCC(C(=O)Nc4ccc(F)c(Cl)c4)C3)nn2)cc1 (configuration not stated) | · | 2 | 1 | · | 3 | ·
N#C/C(=C\c1ccc(Sc2ccccc2)o1)c1nc2ccccc2[nH]1 | 0% | -6 | 23 | 27% | 11 | 8%
COCCN1C(=S)N[C@@H](c2ccccc2)C(C(=O)OC)=C1C | · | -3 | 1 | 11% | 7 | 0%
Cc1ccc(S(=O)(=O)NCc2nc3nc(C)cc(C)n3n2)c(C)c1 | · | -8 | 4 | 10% | -65*! | -1%
O=C1C(=C(c2ccccc2)c2ccccc2)Nc2ccccc21 | -2% | -12 | 36* | 6% | -7 | 0%
Cn1nc(CC(=O)Nc2ccc3c(c2)OCCO3)c2ccccc2c1=O | -6% | -5 | 14 | 4% | -22 | 3%
CNS(=O)(=O)c1cn(CC(=O)Nc2ccc(OC)cc2OC)cc1S(=O)(=O)NC | · | -2 | 2 | · | 8 | ·
CCOc1ccc(NC(=O)CCC(=O)NNS(=O)(=O)c2ccccc2[N+](=O)[O-])cc1 | 6% | -4 | 224* | 7% | 4 | ?
CC1=C(C(=O)NCc2cccc(F)c2)C2(CCCCC2)OC1=O | · | 1 | 0 | · | -6 | ·
COc1ccc(C)cc1S(=O)(=O)NCCC1=CCCCC1 | 0% | -7 | 1 | -3% | 4 | -7%
CCC(C(=O)NCc1ccco1)n1nc(C)c2c(C)n(-c3ccc(C)cc3)nc2c1=O (configuration not stated) | 3% | -7 | -2 | -13% | -5 | -4%
CCC(=O)OCc1c(C(F)(F)F)nn(C)c1Sc1ccc(Cl)cc1 | -2% | -2 | 19 | -21% | -33* | -1%
O=C(CN1CCC(C(=O)c2ccc(F)cc2)CC1)NCc1ccccc1F | 0% | -10 | 6 | 10% | -9 | -1%
Cc1ccc(Cl)cc1N1CCN(C(=O)c2ccc(NC(=O)c3nsc4ccccc34)cc2)CC1 | · | -3 | 8 | · | -6 | ·
